# Source: PubChem BioAssay
# Rows were chosen to be rich in hits. Some 21% of all compounds tested hit in one or more screens of this group.
# CHX counter = counter-screen for Shiga toxin inhibitors: cycloheximide protein synthesis inhibition. cell reporter, cycloheximide protein synthesis inhibition counterscreen. max response, %. 12% of 300,000 active; in the data active = max response mostly above about 13%, no sharp cut-off; inactive = mostly below about 14%; also: read at 38.3 µM for the half of the compounds with a filed dose; 0% is about no effect
# Pf growth 48h = inhibits P. falciparum growth in the first generation, 48 h; P. falciparum luciferase growth in erythrocytes, 48 h; Potency, µM (doses to about 28.7 µM), for the others: top-dose activity change, negative = inhibition, most hits filed as inhibitors; 5.9% of 310,000 active; also: potency is read from the fitted curve at half-maximal effect; % is scaled to controls: 0 for no effect and ±100 for the full control effect
#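 Luciferase-expressing P. falciparum in infected erythrocytes (2% hematocrit, 0.1% parasitemia final) in RPMI 1640/0.5% Albumax were exposed to compound for 48 hours at 37 C, 5% CO2; growth read as luminescence.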
# NS1 inh = inhibitors of influenza NS1 protein function. 0.4% of 270,000 active. AID 2326. Potency, µM (highest dose often 46.1 µM), without a hit: at the top dose activity, positive = more growth; calls by dose curve; also: potency is read from the fitted curve at half-maximal effect; actives are rising curves; nearly all actives have a fitted effect of over 50% in size
#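 A cell-based growth assay was used: compounds that relieve NS1-induced slow growth of budding yeast raise OD600. Assay medium was yeast nitrogen base with ammonium sulphate and -URA supplement, pH 6.0, with 2% galactose.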
# Sm TGR inh = blocks Schistosoma mansoni thioredoxin glutathione reductase. purified TGR, DTNB reduction, TNB absorbance 405 nm. Potency, µM (doses to about 114 µM), for the others: at the highest dose activity change, negative = inhibition, usual class: inhibitors. 3% of 360,000 active. AID 485364; also: potency is read from the fitted curve at half-maximal effect; % is scaled to controls: 0 for no effect and ±100 for the full control effect; nearly all actives have a fitted effect of over 60% in size
#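 TGR 20 nM + NADPH 100 uM (dispensed conc.), cpd preinc 15 min RT; start with NADPH (500 uM addition) then DTNB (15 mM addition). Kinetic TNB absorbance, 405 nm filter. Four-parameter Hill fit across titration.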
# Pf growth 96h = P. falciparum growth inhibition at 96 hours | Potency, µM (top dose mostly 28.7 µM), inactives show top-dose activity change, negative = inhibition, actives largely listed as inhibitors | P. falciparum luciferase reporter growth, 96 h | 6.9% of 320,000 active; also: potency is read from the fitted curve at half-maximal effect; % is scaled to controls: 0 for no effect and ±100 for the full control effect
#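 Two-generation exposure (96 h) targets delayed-death phenotype. Reporter parasites carrying integrated firefly luciferase, in red cells at 2% hematocrit and 0.05% parasitemia final, kept at 37 C, 5% CO2; luminescence loss indicates inhibition.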
# Shiga inhibitor = Shiga toxin inhibition; Vero cells, Shiga toxin protein synthesis inhibition reporter; inhibition, % at 38.7 µM; 9.2% of 290,000 active; in the data active = inhibition mostly above about 28%, no sharp cut-off; inactive = mostly below about 43%; also: 0% is about no effect
# Starred values were filed as active, the others as inactive; ? = inconclusive; · = no result shown; [ ] = dose if it differs, or a comment. Unless noted, calls follow the shape of the dose curve; as a rule, active = well fitted curve in the direction sought with a large enough effect; inconclusive = small, poorly fitted or top-dose-only effect, or another doubt; inactive = no such curve, though single readings can be large; an effect the other way counts as inactive or inconclusive.
SMILES,CHX counter,Pf growth 48h,NS1 inh,Sm TGR inh,Pf growth 96h,Shiga inhibitor
O=C(Nc1ccsc1C(=O)NC1CCCCC1)c1ccc(F)cc1,-1,1.7µM*,-4%,0%,1.7µM*,-6
CCCc1nc2c(C)cc(C)cc2c(N)c1CC,2,9.3µM*,-7%,0%,10µM*,-13
CC1CCCN(S(=O)(=O)c2cc3c4c(c2)CC(=O)N4CCC3)C1 (configuration not stated),·,·,·,10%,·,·
O=C(NCCc1ccccc1)C1CCN(c2ncccn2)CC1,6,45%,0%,-10%,?,2
CC1(C(=O)O)CCC(C(=O)Nc2ccccc2O)C1(C)C (configuration not stated),-7,·,-4%,1%,12µM*,-22
Cc1ccc(OCC(=O)NNC(=O)C(C)Sc2ncnc3sc(C)c(C)c23)cc1 (configuration not stated),-1,15%,13%,0%,-17%,-6
O=C(C[n+]1ccccc1)N/N=C/c1ccccc1F,-3,0%,·,2%,-25%,-7
FC(F)(F)c1ccc(N/N=C/c2cccnc2)nc1,41*,?,-37%,-19%,?,71*
CCCCOC(=O)Nc1cc(C(=O)OC)ccc1C(=O)OC,-2,10µM*,-13%,4%,?,-2
O=C(NCCSCc1ccc(Cl)cc1)c1cccs1,9,3.3µM*,-44%,4%,10µM*,-6
COc1ccc(NS(=O)(=O)c2cccc(C(=O)OCC(=O)NC3CC3)c2)cc1,-3,0%,1%,-15%,-9%,-15
COc1cccc(COC(=O)C2CCN(C(=O)c3ccc(F)cc3)CC2)c1OC,·,?,·,0%,-1%,·
O=C(Cn1nnnc1CN1CCOCC1)N1CCC(c2cccc(Cl)c2)C1 (configuration not stated),-2,4%,-4%,-11%,20%,-13
CCOc1cc(NC(=O)c2ccccn2)c(OCC)cc1NC(=O)c1cccc(C)c1,-9,-20%[1.15 µM],2%,4%,12µM*,-8
Clc1cccc(NC2=NCCC2)c1,0,8%,-5%,6%,·,-12
CO[C@H]1C[C@@H]2CC[C@@H](C)[C@@](O)(O2)C(=O)C(=O)N2CCCC[C@H]2C(=O)O[C@H]([C@H](C)C[C@@H]2CC[C@@H](OCCO)[C@H](OC)C2)CC(=O)[C@H](C)/C=C(\C)[C@@H](O)[C@@H](OC)C(=O)[C@H](C)C[C@H](C)/C=C/C=C/C=C/1C,·,1.5µM*,·,·,2.1µM*,·
CCN(CC)CCn1c(-c2ccccc2)csc1=Nc1ccccc1,·,·,·,1%,·,·
CCNC(=O)N1c2ccc(OCC)cc2C(C)=CC1(C)C,25,-22%,-81%,-6%,·,26
Cc1cc(SCC(=O)OCC(=O)N(C)c2ccccc2)nc2ccccc12,·,-1%,·,6%,4%,·
CCC(COC(=O)c1cc(OC)c(OC)c(OC)c1)(c1ccccc1)N(C)C (configuration not stated),2,15µM*,7%,-1%,?,-7
O=C1CN(S(=O)(=O)c2ccc3c(c2)OCCO3)CCN1S(=O)(=O)c1c(F)cccc1F,-8,·,·,·,·,-8
COc1ccc(NC(=O)O/N=C2/CCCc3ccc(OC)cc32)cc1,11,-7%,-7%,0%,7%,57
CCCc1ccc(OCc2ccc(C(=O)N/N=C/c3cccnc3)o2)cc1,68*,23%,-13%,-3%,33%,110*
CC(C)(C)C(=O)Nc1ccccc1C(=O)Nc1cc(Cl)ccc1Cl,-2,12µM*,-26%,12%,4.1µM*,-2
Cc1ccc(C)c(S(=O)(=O)N2CCN(C(=O)CCCc3c[nH]c4ccccc34)CC2)c1,·,15µM*,·,3%,?,·
SMILES,CHX counter,Pf growth 48h,NS1 inh,Sm TGR inh,Pf growth 96h,Shiga inhibitor
Cc1csc(NC(=O)c2ccncc2)n1,3,?,8%,1%,-48%,6
COc1ccccc1NC(=O)CN1C(=O)C(c2ccc(F)cc2)=NC1(C)C,·,·,·,6%,·,·
Cc1ccc(C2CC(c3ccco3)=NN2S(C)(=O)=O)cc1 (configuration not stated),28*,35%,7%,?,17%,40*
COc1cc(/C=C2/C(=N)N3N=C(C(C)C)SC3=NC2=O)ccc1OS(=O)(=O)c1ccccc1,8.7*,3%,-1%,-18%,3%,49
C=CCSc1n[nH]c(-c2ccc(OC)cc2)n1,61*,183%,-23%,4%,·,116*
C/C(=N\NC(=O)c1cccc([N+](=O)[O-])c1)c1ccco1,15*,13%,5%,14%,13%,50*
CCc1c(C)nc2c(C#N)c[nH]n2c1=O,-4,-2%,1%,13%,0.52µM*,-9
Cc1ccccc1Oc1nc(-c2ccccn2)nc2ccccc12,39*,1.9µM*,-50%,-20%,0.93µM*,46*
O=C(COc1ccccc1[N+](=O)[O-])NCCCN1CCCC1=O,·,-12%,·,-2%,-6%,·
CC1CCN(C(=O)c2ccc(Br)c(S(=O)(=O)N3CCOCC3)c2)CC1,-1,-9%,12%,-3%,8%,-3
Cc1cccc(NC(=O)NNC(=O)c2cc3occc3[nH]2)c1C,12,28%,2%,-32%,?,-4
Cc1cccc(NC(=O)Cn2c(=O)n(Cc3ccco3)c(=N)c3c4c(sc32)COC(C)(C)C4)c1,-3,·,6%,0%[11.4 µM],8.3µM*,-10
CCNc1nc(C#N)nc2c1ncn2-c1cc(F)cc(F)c1,·,1.7µM*,·,-28%,?,·
O=c1c2ccccc2oc2cc(-c3ccc(CN4CCOCC4)cc3)ccc12,·,32%,·,?,-16%,·
O=C(O)CSc1nnc(C2CC2)n1-c1ccccc1,-3,-3%,-7%,0%,9%,-11
COc1ccc(-n2ncc3c(N4CCN(c5cccc(C)c5)C(C)C4)ncnc32)cc1 (configuration not stated),·,·,·,0%,·,·
CCC(=O)Nc1c(-c2ccc3ccccc3c2)nc2ccccn12,38*,62%,1%,8%,89%,50
COC(=O)C1(NC(=O)NC2CCCCC2)CCCCC1,1,-2%,9%,0%,-8%,12
CCOC(=O)c1c(NC(=O)c2cccs2)sc2c1CCN(C(=O)OCC)C2,4,?,-58%,-19%,22%,-14
COc1ccc(C(=O)N2CC(=O)Nc3ccc(C)cc3C2c2ccccc2)c(OC)c1 (configuration not stated),·,·,·,4%,·,·
CC(C)OC(=O)c1ccc(OC(=O)c2cccnc2)cc1,12*,21%,-10%,-1%,·,13
Cc1ccccc1C1c2[nH]c3ccccc3c2C[C@H]2C(=O)N(C3CCN(Cc4ccccc4)CC3)CC(=O)N12 (some centres not stated),-3,3.3µM*,10%,7%,0.33µM*,-5
Cc1ccccc1CC(=O)N1CCN(C(=O)C2CCCO2)CC1 (configuration not stated),2,-8%,2%,-4%,-13%,-19
Cc1ccccc1CNC(=O)c1ccc(NC(=O)c2nsc3ccccc23)cc1,·,·,·,25µM*,·,·
COc1ccc2c(c1OC)C(=O)OC2Nc1ccccn1 (configuration not stated),4,15%,3%,15%,·,-20
